The results in this text go back to PubChem BioAssay (NCI).

Each structure is given as a SMILES string. About 83,000 compounds went through this panel and 20% of them were active in at least one assay; those are over-represented in the sample as a whole.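 Step 1: grow cells in 96-well plates. Step 2: add test compound at a single concentration. Step 3: incubate 48 h. Step 4: record percent growth.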 Unmarked numbers belong to inactive results. The source made the active and inactive calls. Rule for the calls: active = growth percent below 10; inactive = the rest.

The test system of the first assay is UO-31 renal. The experiment in a line: NCI-60 one-dose screen, 48 h (100 = growth as untreated, 0 = no growth, -100 = all killed). Conditions: 10 µM unless noted.
For the molecule `Clc1ccc([I+]c2ccc(Cl)cc2Cl)c(Cl)c1`, the growth was -50.8% (active).
Regarding `Cc1ccc(C2=NN(c3ccc(S(N)(=O)=O)cc3)C(c3cn(-c4ccccc4)nc3-c3ccccc3)C2)cc1` (stereo unspecified), the growth was 30.2%.
With `N#CC1=C(N)OC2=C(C(=O)CCC2)C1c1ccco1` (stereo unspecified), the growth was 79.3%.
The same measure, in the same setting: then `COC1=CC(c2ccc[nH]2)=N/C1=C\c1[nH]c(C)c(C(=O)CCCCC(=O)Oc2ccc3c(c2)CCC2C3CC[C@]3(C)[C@@H](O)CC[C@@H]23)c1C` (stereo partly specified), with 42.7%; and `COc1ccc(NC(=O)CSc2nc3ccccc3c(=O)n2Cc2cc(OC)c(OC)c(OC)c2)cc1`, with 73.5%; and `Nc1c(C(=O)Nc2c(Cl)cccc2Cl)sc2nc3c(cc12)CCCCC3`, with 63.9%.
In the case of `O=C(CN1CCN(c2cc3c(cc2F)c(=O)c(C(=O)O)cn3C2CC2)CC1)Nc1ccc(C(=O)/C=C/c2ccccc2)cc1`, the growth is 45%.
Still for that read-out and setting: to `COc1cc(/C=C/C(=O)c2ccc(NC(=O)CN3CCN(c4cc5c(cc4F)c(=O)c(C(=O)O)cn5C4CC4)CC3)cc2)cc(OC)c1OC` belongs 2.96% (active).
`NC(=O)c1c(NC(=O)c2ccc(OCC3CCCO3)cc2)sc2c1CCCC2` (stereo unspecified): the growth is 35%.
Take `COc1ccc(/C=C/C(=O)OCC(=O)NNC(=O)c2ccccc2)cc1OC`: the growth is 80.9%.
The same measure, in the same setting: then `Cc1sc(N=Nc2ccc(N(C)C)cc2)[n+]([O-])c1C`, with 82.4%; and `O=C(/C=C/c1ccccc1)n1c(-c2ccc(Cl)cc2)nc2ccccc21`, with -39% (active); and `COC(=O)[C@H]1[C@H](OC)[C@@H](OC(=O)/C=C/c2ccncc2)CC2CN3CCc4c([nH]c5cc(OC)ccc45)[C@@H]3C[C@@H]21` (stereo partly specified), with 56.9%.
Turning to `O=C1Nc2ccc(Br)cc2C1=N/C=c1\[nH]c(=O)/c(=C/c2ccc(Cl)cc2)s1`, the growth was 85.2%.
For `Nc1c(C(=O)Nc2cccc(C(F)(F)F)c2)sc2nc3c(cc12)CCCCC3`, the growth was -39.8% (active).
Take `COc1cc(/C=C2\C=C(c3ccc(F)cc3)N(Cc3ccccc3)C2=O)cc(OC)c1OC`: the growth is 45.9%.
Consider `Clc1nc(Cl)c2ncn(C/C=C/Cn3cnc4c(Cl)nc(Cl)nc43)c2n1`, for which the growth was 5.99% (active).
In the case of `NC(C(=O)O)C(O)c1ccc(OCc2ccccc2)c(OCc2ccccc2)c1` (stereo unspecified), the growth is 92.1%.
Still for that read-out and setting: to `Nc1c(C(=O)Nc2ccccc2)sc2nc3c(cc12)CCC3` belongs 80.9%.
Take `COc1ccc(/C=C/c2cc(N3CCOCC3)c3cc(F)c(F)cc3n2)cc1OC`: the growth is 18.2%.
For `O=[N+]([O-])c1cccc(-c2cc(-c3cc(Br)ccc3O)[nH]n2)c1`, the growth was 20.1%.
In the case of `COC1=CC(c2ccc[nH]2)=N/C1=C\c1[nH]c(C)c(C(=O)CCC(=O)Oc2ccc3c(c2)CCC2C3CC[C@]3(C)[C@@H](O)CC[C@@H]23)c1C` (stereo partly specified), the growth was -61.9% (active).
In the case of `COc1ccc(C2=NN(c3ccc(S(N)(=O)=O)cc3)C(c3cn(-c4ccccc4)nc3-c3ccc(Cl)cc3)C2)cc1` (stereo unspecified), the growth is 60.5%.
For `COc1cc(CCn2nnc3c(NCCCCO)ncnc32)cc(OC)c1`, the growth is 86.4%.
Same read-out and setting: to `Clc1ccc(-c2nc(-c3ccco3)cn3ccnc23)cc1` belongs 7.06% (active); to `O=C(c1ccncc1)N1N=C(c2ccc(Cl)cc2)CC1c1c[nH]c2ccccc12` (stereo unspecified), 45.2%.
Turning to `COc1ccc(-c2cn[nH]c2-c2cc(OC)c3c(c2)OCCO3)cc1`, the growth was 50.4%.
In the case of `O=S(=O)(c1ccccc1)n1ccc(-c2ccc3c(c2)CCO3)n1`, the growth is 51%.
For `COC1=CC(c2ccc[nH]2)=N/C1=C\c1[nH]c(C)c(C(=O)CCCCC(=O)NCc2ccccc2)c1C`, the growth was 13.9%.
Still for that read-out and setting: to `Nc1c(C(=O)Nc2cccc([N+](=O)[O-])c2)sc2nc3c(cc12)C(O)CCC3` (stereo unspecified) belongs 69%; to `COc1cccc(NC(=O)c2sc3nc4c(cc3c2N)CCCC4)c1`, 40%; to `O=C(Nc1cccc(C(F)(F)F)c1)Nc1ccc(OCc2nnc(-c3ccccc3)o2)c(F)c1`, 26.9%.
On the same count and under the same terms, to `CC(=O)Nc1nc(C(=O)N2N=C(C)/C(=C/c3ccc(Cl)cc3)C2=O)cs1` belongs 82.4%; to `COc1cc(C(=O)OCCCCCCCCCCC[P+](c2ccccc2)(c2ccccc2)c2ccccc2)ccc1O`, -8.76% (active).
For `O=C(NCCCN1CCN(CCCNC(=O)C2CCCCC2)CC1)C1CCCCC1`, the growth is 85.7%.
As for `COc1cc2c(cc1OC)C1(C)N(CC2)C(=O)OC1(C)C` (stereo unspecified), the growth is 91.3%.
`CCCCCc1c(C)[nH]c(/C=c2\[nH]/c(=C3/C=c4ccccc4=N3)cc2OC)c1C`: the growth is -89.7% (active).
Take `COc1cc(-c2n[nH]nc2-c2ccc3c(c2)OCCO3)cc(OC)c1OC`: the growth is 27.1%.

In another assay the test system is TK-10 renal. Described as above. Conditions: 10 µM unless noted.
For the molecule `Clc1ccc([I+]c2ccc(Cl)cc2Cl)c(Cl)c1`, the growth was -82.4% (active).
For `Cc1ccc(C2=NN(c3ccc(S(N)(=O)=O)cc3)C(c3cn(-c4ccccc4)nc3-c3ccccc3)C2)cc1` (stereo unspecified), the growth is 84.2%.
Take `N#CC1=C(N)OC2=C(C(=O)CCC2)C1c1ccco1` (stereo unspecified): the growth was 96.4%.
Turning to `COC1=CC(c2ccc[nH]2)=N/C1=C\c1[nH]c(C)c(C(=O)CCCCC(=O)Oc2ccc3c(c2)CCC2C3CC[C@]3(C)[C@@H](O)CC[C@@H]23)c1C` (stereo partly specified), the growth is 96.7%.
Regarding `COc1ccc(NC(=O)CSc2nc3ccccc3c(=O)n2Cc2cc(OC)c(OC)c(OC)c2)cc1`, the growth is 96.5%.
For the molecule `Nc1c(C(=O)Nc2c(Cl)cccc2Cl)sc2nc3c(cc12)CCCCC3`, the growth is 69%.
Regarding `O=C(CN1CCN(c2cc3c(cc2F)c(=O)c(C(=O)O)cn3C2CC2)CC1)Nc1ccc(C(=O)/C=C/c2ccccc2)cc1`, the growth is 39.9%.
With `COc1cc(/C=C/C(=O)c2ccc(NC(=O)CN3CCN(c4cc5c(cc4F)c(=O)c(C(=O)O)cn5C4CC4)CC3)cc2)cc(OC)c1OC`, the growth is 19.1%.
Turning to `NC(=O)c1c(NC(=O)c2ccc(OCC3CCCO3)cc2)sc2c1CCCC2` (stereo unspecified), the growth was 126%.
For the molecule `COc1ccc(/C=C/C(=O)OCC(=O)NNC(=O)c2ccccc2)cc1OC`, the growth is 121%.
On to `Cc1sc(N=Nc2ccc(N(C)C)cc2)[n+]([O-])c1C`, for which the growth was 104%.
Take `O=C(/C=C/c1ccccc1)n1c(-c2ccc(Cl)cc2)nc2ccccc21`: the growth is 18.6%.
On the same count and under the same terms, to `COC(=O)[C@H]1[C@H](OC)[C@@H](OC(=O)/C=C/c2ccncc2)CC2CN3CCc4c([nH]c5cc(OC)ccc45)[C@@H]3C[C@@H]21` (stereo partly specified) belongs 91.6%; to `O=C1Nc2ccc(Br)cc2C1=N/C=c1\[nH]c(=O)/c(=C/c2ccc(Cl)cc2)s1`, 101%.
Take `Nc1c(C(=O)Nc2cccc(C(F)(F)F)c2)sc2nc3c(cc12)CCCCC3`: the growth was -16.2% (active).
Regarding `COc1cc(/C=C2\C=C(c3ccc(F)cc3)N(Cc3ccccc3)C2=O)cc(OC)c1OC`, the growth was 90.3%.
On to `Clc1nc(Cl)c2ncn(C/C=C/Cn3cnc4c(Cl)nc(Cl)nc43)c2n1`, for which the growth is 79.9%.
On the same count and under the same terms, then `NC(C(=O)O)C(O)c1ccc(OCc2ccccc2)c(OCc2ccccc2)c1` (stereo unspecified), with 104%; and `Nc1c(C(=O)Nc2ccccc2)sc2nc3c(cc12)CCC3`, with 96%; and `COc1ccc(/C=C/c2cc(N3CCOCC3)c3cc(F)c(F)cc3n2)cc1OC`, with 31.9%.
On to `O=[N+]([O-])c1cccc(-c2cc(-c3cc(Br)ccc3O)[nH]n2)c1`, for which the growth was 12.5%.
On to `COC1=CC(c2ccc[nH]2)=N/C1=C\c1[nH]c(C)c(C(=O)CCC(=O)Oc2ccc3c(c2)CCC2C3CC[C@]3(C)[C@@H](O)CC[C@@H]23)c1C` (stereo partly specified), for which the growth was 34.4%.
As for `COc1ccc(C2=NN(c3ccc(S(N)(=O)=O)cc3)C(c3cn(-c4ccccc4)nc3-c3ccc(Cl)cc3)C2)cc1` (stereo unspecified), the growth was 90.6%.
Still for that read-out and setting: then `COc1cc(CCn2nnc3c(NCCCCO)ncnc32)cc(OC)c1`, with 119%.
`Clc1ccc(-c2nc(-c3ccco3)cn3ccnc23)cc1`: the growth is 11.9%.
With `O=C(c1ccncc1)N1N=C(c2ccc(Cl)cc2)CC1c1c[nH]c2ccccc12` (stereo unspecified), the growth was 107%.
Same read-out and setting: to `COc1ccc(-c2cn[nH]c2-c2cc(OC)c3c(c2)OCCO3)cc1` belongs 57.8%; to `O=S(=O)(c1ccccc1)n1ccc(-c2ccc3c(c2)CCO3)n1`, 76.2%; to `COC1=CC(c2ccc[nH]2)=N/C1=C\c1[nH]c(C)c(C(=O)CCCCC(=O)NCc2ccccc2)c1C`, 45.8%.
Regarding `Nc1c(C(=O)Nc2cccc([N+](=O)[O-])c2)sc2nc3c(cc12)C(O)CCC3` (stereo unspecified), the growth was 76.6%.
For the molecule `COc1cccc(NC(=O)c2sc3nc4c(cc3c2N)CCCC4)c1`, the growth was 55.7%.
Turning to `O=C(Nc1cccc(C(F)(F)F)c1)Nc1ccc(OCc2nnc(-c3ccccc3)o2)c(F)c1`, the growth is 60.2%.
Turning to `CC(=O)Nc1nc(C(=O)N2N=C(C)/C(=C/c3ccc(Cl)cc3)C2=O)cs1`, the growth was 123%.
Same read-out and setting: to `COc1cc(C(=O)OCCCCCCCCCCC[P+](c2ccccc2)(c2ccccc2)c2ccccc2)ccc1O` belongs 8.26% (active); to `O=C(NCCCN1CCN(CCCNC(=O)C2CCCCC2)CC1)C1CCCCC1`, 113%.
Still for that read-out and setting: to `COc1cc2c(cc1OC)C1(C)N(CC2)C(=O)OC1(C)C` (stereo unspecified) belongs 102%.
Regarding `CCCCCc1c(C)[nH]c(/C=c2\[nH]/c(=C3/C=c4ccccc4=N3)cc2OC)c1C`, the growth was -47% (active).
In the case of `COc1cc(-c2n[nH]nc2-c2ccc3c(c2)OCCO3)cc(OC)c1OC`, the growth was 52.4%.
